Records with an inconclusive call do not appear. A call without a number means that no potency is given here. Calls of active or inactive are those of the source. Unless noted, calls come from the whole dose curve.
Potency is the fitted concentration of half-maximal effect.

System in one assay: not listed separately
The experiment in a line: Nuclear factor erythroid 2-related factor 2/antioxidant responsive element (Nrf2/ARE) small molecule agonists: qHTS cell viability counter screen in human keratinocytes (AID 1919968; active = well fitted cell-killing curve with a large enough effect in the repeat runs; note: nearly all actives have a fitted effect of over 55% in size). The following applies: KeratinoSens HaCaT ARE cells viability, CellTiter-Fluor, 24 h; series mostly up to 92.4 µM. The gist of the method:
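CellTiter-Fluor fluorescence, read 1 h after reagent, gave viability in the same wells as the ARE-luciferase assay. KeratinoSens cells (1,500/well) had 23 h compound exposure at 37 C/5% CO2 following 5 h plating.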
In general terms: In qHTS, concentration-response curves come from the screen itself.
As for `CN(CCCN1c2ccccc2CCc2ccccc21)CC(=O)c1ccc(Cl)cc1`, the Potency result is “inactive”.
Same read-out and setting: the value for `Oc1ccc(C2(c3ccc(O)cc3)CC3CC2C2CCCC32)cc1` (stereo not given) was 29.4 µM (active); that for `CC(CO)(CO)CO` was “inactive”; that for `CC(C)(C)c1ccc(C(=O)O)cc1` was “inactive”.
On the same count and under the same terms, next, `C/C=C1\[C@H]2C=C(C)C[C@]1(N)c1ccc(=O)[nH]c1C2`: “inactive”; `CCN1/C(=C/C=C/c2sc3ccccc3[n+]2CC)Sc2ccccc21`: 3.26 µM (active); `CCCC(=O)OC`: “inactive”.
The same measure, in the same setting: the value for `C/C=C/C=C/CO` was “inactive”.
With `OCCOCC#CCOCCO`, the Potency result was “inactive”.
On to `CN(C)CCCN1c2ccccc2Sc2ccc(Cl)cc21`, for which the Potency was 54.5 µM (active).
Same read-out and setting: the value for `Cc1ccc(O)c2ncccc12` was 2.66 µM (active); that for `CCCCN1C(=O)[C@@H]([C@H](O)C2CCCCC2)NC(=O)C12CCN(Cc1ccc(Oc3ccc(C(=O)O)cc3)cc1)CC2` was “inactive”.
On the same count and under the same terms, the value for `O=C(O)Cc1ccc(Cl)cc1Cl` was “inactive”.
Same read-out and setting: next, `CC(=O)OC(C)OC(C)=O`: “inactive”.
As to `CCN(CC)CCOC(=O)C(c1ccccc1)C1CCCCC1` (stereo not given), the Potency result was “inactive”.
Consider `CC1=CC(=C(c2ccc(N)cc2)c2ccc(N)cc2)C=CC1=N`, for which the activity change, negative = cytotoxicity is -10.2% [at 8.39 µM] (inactive).
For the molecule `CC(=O)OCC(C)OC(C)=O` (stereo not given), the Potency result was “inactive”.
Still for that read-out and setting: next, `O=[N+]([O-])c1cccc(C(F)(F)F)c1`: “inactive”.
Still for that read-out and setting: the value for `CC1(C)[C@@H](O)CC[C@]2(C)[C@H]3C(=O)C=C4[C@@H]5C[C@@](C)(C(=O)O)CC[C@]5(C)CC[C@@]4(C)[C@]3(C)CC[C@@H]12` was 67.8 µM (active); that for `O=C(/C=C/c1ccccc1)OCCc1ccccc1` was “inactive”; that for `CCOC(=O)CC(=O)C(=O)OCC` was “inactive”.
Same read-out and setting: the value for `O=C(O)Cc1cc(I)c(Oc2ccc(O)c(I)c2)c(I)c1` was “inactive”.
Consider `CC(C)C(O)(c1ccc(OC(F)(F)F)cc1)c1cncnc1` (stereo not given), for which the Potency result is “inactive”.
Still for that read-out and setting: the value for `O=Cc1ccc(O)c(O)c1O` was “inactive”.
Still for that read-out and setting: next, `C=CCCCCCCC=C`: “inactive”; `CC/C=C1/OC(=O)c2ccccc21`: “inactive”; `Cc1cccc(Nc2ccccc2)c1`: “inactive”.
On the same count and under the same terms, the value for `Cc1ccc([N+](=O)[O-])c(N)c1` was “inactive”.
Consider `CC(=O)[O][Al]`, for which the Potency entry was “inactive”.
For `c1ccc2c(c1)ccc1c3ccccc3ccc21`, the Potency entry is “inactive”.
The same measure, in the same setting: the value for `O=C1CCc2ccc(OCCCCN3CCN(c4cccc(Cl)c4Cl)CC3)cc2N1` was 21.1 µM (active); that for `CCc1ccc2c(c1)C(=O)c1ccccc1C2=O` was “inactive”.
Same read-out and setting: next, `CC(C)(C)c1cc(CO)cc(C(C)(C)C)c1O`: “inactive”; `CCCCOC(=O)CO`: “inactive”.
Still for that read-out and setting: the value for `CCCCCCOC(=O)c1ccccc1` was “inactive”; that for `CC(C)c1ccccc1` was “inactive”; that for `CCN(Cc1cccc(S(=O)(=O)O)c1)c1ccc(C(=C2C=CC(=[N+](CC)Cc3cccc(S(=O)(=O)[O-])c3)C=C2)c2ccccc2)cc1` was “inactive”.
`On1ccccc1=S`: the Potency is 0.27 µM (active).
Still for that read-out and setting: the value for `N#CCCCC(C#N)CCC#N` (stereo not given) was “inactive”; that for `O=C(c1ccccc1)C1CCCCC1` was “inactive”.

The target of another assay is Gonadotropin-releasing hormone receptor (Homo sapiens) (UniProt P30968). The experiment in a line: Human gonadotropin-releasing hormone receptor (GnRHR) small molecule agonists, calcium flux assay in GnRHR-HEK293 cells (AID 1920063). Note: nearly all actives have a fitted effect of over 35% in size. Particulars: calcium flux fluorescence, agonist mode; series mostly up to 57.6 µM. A digest of the protocol: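 Agonist mode: compounds at 15 concentrations, in triplicate, went onto calcium dye-loaded GnRHR-HEK293 cells. Intracellular calcium was then followed as 480/540 nm fluorescence at 1 s intervals over 3 min.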
Chain of Gonadotropin-releasing hormone receptor (Homo sapiens) (P30968 whole entry, looked up): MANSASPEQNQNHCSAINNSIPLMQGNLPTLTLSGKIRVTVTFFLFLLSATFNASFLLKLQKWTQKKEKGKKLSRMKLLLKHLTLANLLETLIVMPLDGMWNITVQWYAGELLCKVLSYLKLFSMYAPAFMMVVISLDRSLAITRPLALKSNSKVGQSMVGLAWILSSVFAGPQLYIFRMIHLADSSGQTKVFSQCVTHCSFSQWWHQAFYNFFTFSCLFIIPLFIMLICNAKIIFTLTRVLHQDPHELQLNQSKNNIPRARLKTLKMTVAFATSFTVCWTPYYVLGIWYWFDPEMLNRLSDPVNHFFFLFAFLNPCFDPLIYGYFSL
(In general: Calcium assays in cells follow changes in intracellular calcium, usually with a dye or a luminescent sensor.)
For `CN(CCCN1c2ccccc2CCc2ccccc21)CC(=O)c1ccc(Cl)cc1`, the Potency entry is “inactive”.
The same measure, in the same setting: next, `Oc1ccc(C2(c3ccc(O)cc3)CC3CC2C2CCCC32)cc1` (stereo not given): “inactive”.
The same measure, in the same setting: next, `CC(CO)(CO)CO`: “inactive”.
As to `CC(C)(C)c1ccc(C(=O)O)cc1`, the Potency entry is “inactive”.
The same measure, in the same setting: the value for `C/C=C1\[C@H]2C=C(C)C[C@]1(N)c1ccc(=O)[nH]c1C2` was “inactive”.
Turning to `CCN1/C(=C/C=C/c2sc3ccccc3[n+]2CC)Sc2ccccc21`, the activity change is -1.77% [at 11.8 µM, hits give high values] (inactive).
In the case of `CCCC(=O)OC`, the Potency result is “inactive”.
Still for that read-out and setting: the value for `C/C=C/C=C/CO` was “inactive”; that for `OCCOCC#CCOCCO` was “inactive”.
Same read-out and setting: the value for `CN(C)CCCN1c2ccccc2Sc2ccc(Cl)cc21` was “inactive”.
Still for that read-out and setting: next, `Cc1ccc(O)c2ncccc12`: “inactive”; `CCCCN1C(=O)[C@@H]([C@H](O)C2CCCCC2)NC(=O)C12CCN(Cc1ccc(Oc3ccc(C(=O)O)cc3)cc1)CC2`: “inactive”; `O=C(O)Cc1ccc(Cl)cc1Cl`: “inactive”.
Regarding `CC(=O)OC(C)OC(C)=O`, the Potency result was “inactive”.
For the molecule `CCN(CC)CCOC(=O)C(c1ccccc1)C1CCCCC1` (stereo not given), the Potency result was “inactive”.
Consider `CC1=CC(=C(c2ccc(N)cc2)c2ccc(N)cc2)C=CC1=N`, for which the activity change is -1.28% [at 5.22 µM, hits give high values] (inactive).
With `CC(=O)OCC(C)OC(C)=O` (stereo not given), the Potency result was “inactive”.
Still for that read-out and setting: the value for `O=[N+]([O-])c1cccc(C(F)(F)F)c1` was “inactive”; that for `CC1(C)[C@@H](O)CC[C@]2(C)[C@H]3C(=O)C=C4[C@@H]5C[C@@](C)(C(=O)O)CC[C@]5(C)CC[C@@]4(C)[C@]3(C)CC[C@@H]12` was 34.3 µM (active).
Still for that read-out and setting: next, `O=C(/C=C/c1ccccc1)OCCc1ccccc1`: “inactive”; `CCOC(=O)CC(=O)C(=O)OCC`: “inactive”.
The same measure, in the same setting: the value for `O=C(O)Cc1cc(I)c(Oc2ccc(O)c(I)c2)c(I)c1` was “inactive”; that for `CC(C)C(O)(c1ccc(OC(F)(F)F)cc1)c1cncnc1` (stereo not given) was “inactive”.
In the case of `O=Cc1ccc(O)c(O)c1O`, the Potency entry was “inactive”.
For the molecule `C=CCCCCCCC=C`, the Potency result was “inactive”.
Same read-out and setting: next, `CC/C=C1/OC(=O)c2ccccc21`: “inactive”; `Cc1cccc(Nc2ccccc2)c1`: “inactive”.
The same measure, in the same setting: the value for `Cc1ccc([N+](=O)[O-])c(N)c1` was “inactive”; that for `CC(=O)[O][Al]` was “inactive”; that for `c1ccc2c(c1)ccc1c3ccccc3ccc21` was “inactive”.
Same read-out and setting: next, `O=C1CCc2ccc(OCCCCN3CCN(c4cccc(Cl)c4Cl)CC3)cc2N1`: “inactive”; `CCc1ccc2c(c1)C(=O)c1ccccc1C2=O`: “inactive”; `CC(C)(C)c1cc(CO)cc(C(C)(C)C)c1O`: “inactive”.
Take `CCCCOC(=O)CO`: the Potency result is “inactive”.
Same read-out and setting: next, `CCCCCCOC(=O)c1ccccc1`: “inactive”.
Same read-out and setting: next, `CC(C)c1ccccc1`: “inactive”; `CCN(Cc1cccc(S(=O)(=O)O)c1)c1ccc(C(=C2C=CC(=[N+](CC)Cc3cccc(S(=O)(=O)[O-])c3)C=C2)c2ccccc2)cc1`: “inactive”; `On1ccccc1=S`: “inactive”.
Still for that read-out and setting: next, `N#CCCCC(C#N)CCC#N` (stereo not given): “inactive”.
Take `O=C(c1ccccc1)C1CCCCC1`: the Potency entry is “inactive”.

The values are drawn from PubChem BioAssay (Tox21).
